Bioassay records as filed in PubChem.
miR-21 act: qHTS Assay for Modulators of miRNAs and/orActivators of miR-21; HeLa miR-21 FLuc reporter, luciferase, 48 h; Potency, µM (top dose mostly 38.3 µM), inactives show at the top dose activity change, positive = activation, most hits filed as activators; 340,000 tested, under 10 active;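 also: % of control where 0% means no effect; miR-21 action dims this reporter so a rising signal means less miR-21 action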
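HeLa cells endogenously expressing miR-21, stably carrying CMV-driven firefly luciferase with a downstream miR-21 binding site, 2000 cells/well. Titrations up to approximately 40 uM, 48 hours; luciferase luminescence read.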
Nrf2 ARE act: qHTS of Nrf2 Activators. AREc32 ARE-luciferase reporter (MCF7-derived line), luminescence, 24 h. Potency, µM (doses to about 46.1 µM), for inactives: at the top dose activation, actives largely listed as activators. 410,000 compounds, 0.31% hits. AID 624171, 2012; also: potency is read from the fitted curve at half-maximal effect; % of control where 0% means no effect; nearly all actives have a fitted effect of over 65% in size
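Cells of the AREc32 ARE-luciferase line are plated in OPTI-MEM containing 5% FBS and left overnight at 37 deg C. Compounds are pinned in, incubation continues 24 hr, and firefly luciferase signal is then measured.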
A549 tox: Nrf2 qHTS screen for inhibitors: counterscreen for cytotoxicity; 390,000 compounds, 0.16% hits; A549 ARE-Fluc cells, CellTiter-Fluor viability, 18-24 h; Potency, µM (series often up to 46 µM), without a hit: at the top dose activity change, negative = cytotoxicity, hits mostly inhibitors; also: potency is read from the fitted curve at half-maximal effect; % is scaled to controls: 0 for no effect and ±100 for the full control effect
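A549 ARE_Fluc cells in 5% FBS OPTI-MEM were exposed to compounds in concentration-response for 18-24 h at 37 deg C. Viability was read by CellTiter-Fluor fluorescence (Ex 405/Em 525) after 30 min, before the luciferase read.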
ClpP mod: qHTS Assay for Activators of ClpP. 340,000 compounds, 1.9% hits. purified B. subtilis ClpP, FRET peptide cleavage, 20 min. Potency, µM (top dose mostly 57.5 µM), for inactives: top-dose activity change, negative = active; active = well fitted falling curve with a large enough effect; inconclusive = small, poorly fitted or top-dose-only effect; inactive = no such curve, though single readings can be large or run the other way; also: potency is read from the fitted curve at half-maximal effect; the source files actives as falling curves though it sought activators and does not explain the sign; nearly all actives have a fitted effect of over 65% in size
Target sequence (P80244 whole entry, looked up): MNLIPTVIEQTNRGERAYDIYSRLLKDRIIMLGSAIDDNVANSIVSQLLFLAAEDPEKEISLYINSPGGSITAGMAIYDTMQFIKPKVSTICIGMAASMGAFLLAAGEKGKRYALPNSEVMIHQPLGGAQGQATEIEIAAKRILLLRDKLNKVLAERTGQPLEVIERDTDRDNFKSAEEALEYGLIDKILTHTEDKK
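ClpP 10 microg/mL final, pH 8 Tris/KCl buffer with BSA, glycerol, Tween-20; compound pinned in; FRET-FV substrate; RT 20 min; Ex320/Em430; ΔFRET vs ADEP 5.8 microM, DMSO, no enzyme.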
IL2 activator: qHTS of IL-2 Activators. 360,000 compounds, 0.065% hits. IL-2 activation reporter assay, cell-based qHTS; stimulated with anti-CD3/CD4/CD28 beads; in transgenic mouse T cells. activation, % (series mostly up to about 46 µM); in the data active = activation above about 50%; inconclusive = mostly about 30% to 49%; also: 0% is about no effect
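Using fluorescent plate cytometry, EGFP and DsRed are detected in transgenic mouse T cells stimulated 18 h at 37 degrees C with antibody-coated beads after 60 min compound pretreatment.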
Nrf2 inh: Nrf2 qHTS screen for inhibitors; AID 504444, 2011; Potency, µM (doses to about 46 µM), for the others: at the top dose activity change, negative = inhibition, most hits filed as inhibitors; A549 ARE-Fluc reporter, luciferase luminescence, 18-24 h; 360,000 compounds, 2.1% hits; also: potency is read from the fitted curve at half-maximal effect; % is scaled to controls: 0 for no effect and ±100 for the full control effect; nearly all actives have a fitted effect of over 60% in size
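Reporter: ARE-Fluc in A549. Exposure: 18-24 h, 37 °C, 5% CO2, 5% FBS OPTI-MEM. Readouts: fluorescent cytotoxicity (CellTiter-Fluor), then luminescent Nrf2 signal after BugLite.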
* marks the source's active call; other numbers are inactive results. Only some compounds are listed: those with a hit (about 3.7% of all), similar ones and a draw of the others. Unless noted, calls follow the shape of the dose curve; as a rule, active = well fitted curve in the direction sought with a large enough effect; inconclusive = small, poorly fitted or top-dose-only effect, or another doubt; inactive = no such curve, though single readings can be large; an effect the other way counts as inactive or inconclusive.

Screening COc1ccc(OCC(=O)N2CCN(Cc3nc4cc([N+](=O)[O-])ccc4n3C)CC2)cc1 returned miR-21 act -0.2%, Nrf2 ARE act 5.7%, A549 tox -19.9%, ClpP mod -1.2%, IL2 activator -2.5 and Nrf2 inh 23.1µM*.
O=c1[nH]c(O)c(N=Nc2cc([N+](=O)[O-])ccc2O)c(=O)[nH]1 was read as miR-21 act -2.2%, Nrf2 ARE act -0.3%, A549 tox 23.1µM*, IL2 activator 1.4 and Nrf2 inh -1.4%.
Screening COc1ccc2[nH]c3c(c2c1)CCN1C(=O)C(CC(=O)NCc2cccc(C(F)(F)F)c2)C[C@H](C(=O)N2CCCCC2)[C@@]31C (stereo not given in full) returned Nrf2 ARE act 0.3%, A549 tox -23.0%, ClpP mod 1.1%, IL2 activator -0.9 and Nrf2 inh inconclusive.
`Cc1ccccc1NC(=O)NCCN1CC1` gave miR-21 act -4.6%, Nrf2 ARE act -0.1%, A549 tox 0.4%, ClpP mod -1.2%, IL2 activator 1.0 and Nrf2 inh 23.1%.
`CCN1CC2(COC(=O)c3ccccc3N)CCC(OC)C34C5CC6C(OC)CC(O)(C5C6OC)C(O)(C(OC)C23)C14` (stereo not given) gave miR-21 act -5.0%, Nrf2 ARE act -0.3%, A549 tox -2.6%, ClpP mod 15.8µM*, IL2 activator 0.9 and Nrf2 inh -6.6%.
Cc1ccc(C2CC(=O)C(C=NCCN3CCN(C(=O)Cc4ccccc4)CC3)=C(O)C2)cc1 (stereo not given) was read as miR-21 act 0.3%, Nrf2 ARE act 0.1%, A549 tox 7.6%, ClpP mod 31.6µM*, IL2 activator -1.3 and Nrf2 inh 3.6%.
For O=C(NCCCN1CC1)Nc1cccc2ccccc12 the results were Nrf2 ARE act 0.4%, A549 tox -11.5%, ClpP mod 25.1µM*, IL2 activator -1.0 and Nrf2 inh 26.3%.
`COC(=O)C1=C(c2ccc(OCc3ccccc3)cc2)C[C@@H]2CC[C@H]1N2C(=O)NCc1ccc(OC)cc1` gave Nrf2 ARE act 2.4%, ClpP mod -4.2% and IL2 activator -3.3.
Screening COc1ccc(-c2nc(NC(=O)Cn3c(=O)oc4ccccc43)sc2C)cc1 returned miR-21 act 1.4%, Nrf2 ARE act 3.6%, A549 tox -17.3%, ClpP mod -0.5%, IL2 activator -0.6 and Nrf2 inh 18.4µM*.
`COC(=O)C1=C(c2ccc(OCc3ccccc3)cc2)C[C@@H]2CC[C@H]1N2C(=O)NCc1cccc(OC)c1` gave Nrf2 ARE act -0.5%, A549 tox -12.0%, ClpP mod -4.9%, IL2 activator -4.5 and Nrf2 inh 23.1µM*.
For Cc1cc(S(=O)(=O)NCC(C)C)ccc1OCC(=O)N1CCN(Cc2ccccc2)CC1 the results were miR-21 act 13.2%, Nrf2 ARE act 1.4%, A549 tox -19.5%, ClpP mod 15.8µM* and IL2 activator -0.8.
`COC(=O)C1=C(c2cccc(OCc3ccccc3)c2)C[C@@H]2CC[C@H]1N2C(=O)NCc1ccc(Cl)cc1` gave Nrf2 ARE act -1.1%, A549 tox -13.1%, ClpP mod -2.5%, IL2 activator -3.7 and Nrf2 inh 23.1µM*.
COC(=O)C1=C(c2cccc(OCc3ccccc3)c2)C[C@@H]2CC[C@H]1N2C(=O)NCc1ccccc1 was read as Nrf2 ARE act 3.5%, A549 tox -8.1%, ClpP mod -2.0%, IL2 activator -3.0 and Nrf2 inh inconclusive.
Screening COC(=O)C1=C(c2cccc(OCc3ccccc3)c2)C[C@@H]2CC[C@H]1N2C(=O)NCc1ccccc1OC returned Nrf2 ARE act 3.0%, A549 tox inconclusive, ClpP mod -3.5%, IL2 activator -0.7 and Nrf2 inh 20.6µM*.
`C[C@H](CO)N1C[C@H](C)[C@@H](CN(C)Cc2ccc(-c3ccccc3)cc2)Oc2c(NC(=O)c3ccncc3)cccc2C1=O` gave Nrf2 ARE act 0.0%, A549 tox -18.6%, ClpP mod -1.3%, IL2 activator -0.4 and Nrf2 inh 20.6µM*.
Screening Cc1oc2ccc(O)c(CN3CCCCCC3)c2c1C(=O)Nc1cccc(Cl)c1C returned miR-21 act inconclusive, Nrf2 ARE act 10.5%, A549 tox -5.5%, ClpP mod -3.5% and Nrf2 inh 20.9%.
For C[C@@H]1CN([C@H](C)CO)C(=O)c2cc(NC(=O)Nc3ccc(C(F)(F)F)cc3)ccc2O[C@H]1CN(C)S(=O)(=O)c1cccs1 the results were Nrf2 ARE act -1.0%, A549 tox -18.4%, ClpP mod -8.4%, IL2 activator -0.4 and Nrf2 inh inconclusive.
Screening COc1cc([N+](=O)[O-])cc([N+](=O)[O-])c1N returned ClpP mod 2.1%.
Screening Cc1ccc(S(=O)(=O)N(C)CCCC(=O)N2CCN(c3ccccn3)CC2)cc1 returned miR-21 act 12.2%, Nrf2 ARE act 2.5%, A549 tox -1.0%, ClpP mod 31.6µM*, IL2 activator -0.6 and Nrf2 inh inconclusive.
O=C(NCCc1ccccc1)[C@@H]1CC=C[C@@H]2CCN(Cc3ccc(Cl)c(Cl)c3)C(=O)[C@@H]21 was read as Nrf2 ARE act 0.2%, A549 tox -23.8%, ClpP mod 2.5%, IL2 activator 0.0 and Nrf2 inh inconclusive.
Nc1ccc2c(c1)oc1ccccc12 was read as miR-21 act -47.5%, Nrf2 ARE act 3.8%, A549 tox 4.4%, ClpP mod 12.6µM*, IL2 activator -0.1 and Nrf2 inh inconclusive.
Screening COc1cc(NC(=O)CCn2c(=O)oc3ccccc32)cc(OC)c1OC returned miR-21 act 2.5%, Nrf2 ARE act -0.2%, A549 tox inconclusive, ClpP mod -0.9%, IL2 activator -0.3 and Nrf2 inh 3.1%.
CCN(CCCl)c1cc(CN(C)C)cc(NC(=O)c2ccc(C(=O)Nc3cc(CN(C)C)cc(N(CC)CCCl)c3)cc2)c1 was read as Nrf2 ARE act -3.2%, A549 tox 13µM*, ClpP mod -4.2%, IL2 activator -0.5 and Nrf2 inh 2.91µM*.
`COc1ccc2nc(NC(=O)c3nc(S(=O)(=O)Cc4cccc(C)c4)ncc3Cl)sc2c1` gave miR-21 act inconclusive, Nrf2 ARE act 27.4%, A549 tox -28.6%, ClpP mod 2.2% and Nrf2 inh -16.4%.
